In PubChem BioAssay (NCATS) one finds Potency, activity change, negative = inhibition and activation data, which are given here for 34 compounds.

Experiment [1] addresses Rap guanine nucleotide exchange factor 3 (Homo sapiens) (UniProt O95398). Put plainly: Confirmatory qHTS for antagonist of cAMP-regulated guanine nucleotide exchange factor 3 (EPAC1) (AID 1645880). Also: nearly all actives have a fitted effect of over 55% in size. Also: potency is read from the fitted curve at half-maximal effect.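 As to activity, negative = inhibition: plate controls were DMSO only for no effect and full effect of the ATA control for full effect.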 The note with it: EPAC1 Rap1B-BODIPY-GDP exchange, fluorescence; activity, negative = inhibition: at 115 µM (top of the series). The essentials: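 Released BODIPY-GDP fluoresces less than Rap1-bound BODIPY-GDP; the signal is followed at 480/540 nm at 5-min intervals over 30 min, after 5 min at room temperature. Reactions contain 100 nM EPAC1, 250 nM RAP1B-BODIPY-GDP and 50 uM GDP; results are normalized to ATA and DMSO.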
On the technique in general: In qHTS, concentration-response curves come from the screen itself.

For experiment [2] the target is unchanged. The experiment is described as follows: Confirmatory qHTS for agonist of cAMP-regulated guanine nucleotide exchange factor 3 (EPAC1) (AID 1645881).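 Also: EPAC1 catalysed release of BODIPY-GDP from Rap1B seen as fluorescence loss; 100% = effect of cAMP agonist control; nearly all actives have a fitted effect of over 75% in size.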
Experiment [3] has the same target. Put plainly: Counterscreen qHTS for antagonist of cAMP-regulated guanine nucleotide exchange factor 3 (EPAC1) (AID 1645888). Also: % of control where 0% means no effect. The essentials:
(§1)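 Rap1B-BODIPY-GDP 250 nM + GDP 50 uM; cpds 7-pt, final 9.74 nM–152 uM (activator mode) or from 7.32 nM upwards (inhibitor mode); RT; FI 480/540 nm at 5 and 30 min, then ± cAMP, reread.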

Experiment [4] shares this target. The experiment is described as follows: Counterscreen qHTS for agonist of cAMP-regulated guanine nucleotide exchange factor 3 (EPAC1) (AID 1645889). Also: % of control where 0% means no effect; nearly all actives have a fitted effect of over 40% in size. The essentials:
as §1

Inconclusive results are not listed. A number with no mark means an inactive call. Activity calls are given as the source filed them. Calls follow the shape of the dose curve; as a rule, active = well fitted curve in the direction sought with a large enough effect; inconclusive = small, poorly fitted or top-dose-only effect, or another doubt; inactive = no such curve, though single readings can be large; an effect the other way counts as inactive or inconclusive.

Chain of Rap guanine nucleotide exchange factor 3 (Homo sapiens) (O95398 whole entry, looked up): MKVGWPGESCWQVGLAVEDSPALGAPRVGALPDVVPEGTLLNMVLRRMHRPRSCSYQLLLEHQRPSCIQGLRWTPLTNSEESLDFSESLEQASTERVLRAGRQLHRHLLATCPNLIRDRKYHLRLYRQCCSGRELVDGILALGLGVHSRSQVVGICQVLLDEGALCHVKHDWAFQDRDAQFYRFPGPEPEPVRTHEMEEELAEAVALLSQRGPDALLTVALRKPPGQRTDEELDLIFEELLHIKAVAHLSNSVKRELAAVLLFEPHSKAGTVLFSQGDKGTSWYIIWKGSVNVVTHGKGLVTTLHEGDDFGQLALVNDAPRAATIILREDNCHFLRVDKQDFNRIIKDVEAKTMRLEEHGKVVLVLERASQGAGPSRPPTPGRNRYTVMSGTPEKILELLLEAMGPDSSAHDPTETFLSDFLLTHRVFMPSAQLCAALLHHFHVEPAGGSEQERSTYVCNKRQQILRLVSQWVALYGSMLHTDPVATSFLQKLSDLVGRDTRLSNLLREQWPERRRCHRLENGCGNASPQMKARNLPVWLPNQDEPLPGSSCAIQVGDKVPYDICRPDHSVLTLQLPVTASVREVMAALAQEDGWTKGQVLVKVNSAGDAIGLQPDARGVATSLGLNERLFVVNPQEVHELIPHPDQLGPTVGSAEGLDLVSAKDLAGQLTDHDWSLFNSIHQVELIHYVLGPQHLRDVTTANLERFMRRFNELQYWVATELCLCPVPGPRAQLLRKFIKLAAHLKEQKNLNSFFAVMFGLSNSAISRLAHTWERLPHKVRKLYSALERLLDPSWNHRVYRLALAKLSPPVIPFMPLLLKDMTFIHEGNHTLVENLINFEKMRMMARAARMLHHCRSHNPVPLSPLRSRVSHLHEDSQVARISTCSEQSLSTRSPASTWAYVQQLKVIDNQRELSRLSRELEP

Turning to `O=C(O)CCNC(=O)c1ccc(NC(=O)C(c2ccccc2)c2ccccc2)cc1`, the Potency entry in experiment [1], in experiment [2] and in experiment [3] was “inactive” in each case.

As for `O=C(O)c1cnn(-c2nc(-c3ccc(Cl)c(Cl)c3)cs2)c1C(F)(F)F`, in experiment [1], the Potency was 75.7 µM (active). For the same compound, the Potency result in experiment [2], in experiment [3] and in experiment [4] was “inactive” throughout.

On to `COC(=O)c1ccc2nc(-c3ccc(F)cc3)c(Cc3ccsc3)n2c1`, for which the Potency entry in experiment [1] and in experiment [2] was “inactive” each time. Besides, the activity change, negative = inhibition in experiment [3] is -9.08% [at 30.8 µM].

Consider `Cc1ccc(-c2nn3cnnc3c3ccccc23)cc1C`, for which the Potency result in experiment [1] and in experiment [2] was “inactive” each time. The activity change, negative = inhibition in experiment [3] was -44.9% [at 30.8 µM]. In addition, the activation in experiment [4] is 5.84% [at 30.8 µM].

For the compound `COC(=O)c1cn(C(=O)c2ccc(OC)c(OC)c2)c2ccccc12`, the Potency result in experiment [1] and in experiment [2] was “inactive” throughout. Moreover, in experiment [3], the activity change, negative = inhibition was -11% [at 30.8 µM].

On to `COC(=O)c1ccc2nc(-c3ccc(Cl)cc3)c(Cc3cccc(F)c3)n2c1`, for which the Potency result in experiment [1], in experiment [2] and in experiment [3] was “inactive” each time.

Consider `COc1ccc(-c2ccc(CCC(=O)O)n2-c2ccc(Cl)cc2C)cc1`, for which the Potency result in experiment [1], in experiment [2], in experiment [3] and in experiment [4] was “inactive” in each case.

For the compound `Cc1ccc(CN(Cc2ccco2)C(=O)c2ccco2)cc1`, the Potency result in experiment [1] and in experiment [2] was “inactive” each time. Further, the activity change, negative = inhibition in experiment [3] was -4.7% [at 30.8 µM]. Besides, the activation in experiment [4] is 27.7% [at 30.8 µM].

Take `CCc1ccc([C@@H]2CC=C(C(=O)O)[C@H](c3ccc(Cl)cc3)N2S(=O)(=O)c2ccc(C)cc2)cc1`: the Potency in experiment [1] is 50.1 µM (active). For the same compound, the Potency result in experiment [2] is “inactive”. Also, in experiment [3], the activity change, negative = inhibition was -9.33% [at 30.8 µM]. Further, in experiment [4], the activation was 4.76% [at 30.8 µM].

In the case of `COc1ccc(C2=CC3=C(Br)C(=O)C(C)(OC(=O)c4cccs4)C(=O)C3=CO2)cc1` (stereo not drawn), the Potency in experiment [1] was 16.9 µM (active). For the same compound, the Potency entry in experiment [2] and in experiment [3] was “inactive” in each case.

Turning to `Cn1ccc2c(N3CCCCCCC3)cc3c(c21)C1CCC3O1` (stereo not drawn), the Potency result in experiment [1], in experiment [2] and in experiment [3] was “inactive” each time.

`COCCN(CCOC)Cc1cc(=O)oc2cc(OC)c(Cl)cc12`: the Potency entry in experiment [1] and in experiment [2] was “inactive” each time. The activity change, negative = inhibition in experiment [3] was -10.8% [at 30.8 µM].

`COc1cc(N)ccc1-c1cc2ccccc2oc1=O`: the Potency result in experiment [1], in experiment [2] and in experiment [3] was “inactive” in each case.

Consider `Cc1ccc(C2N(c3cccc(Cl)c3)C(=O)N3CCCN23)cc1` (stereo not drawn), for which the Potency entry in experiment [1] and in experiment [2] was “inactive” in each case. In addition, in experiment [3], the activity change, negative = inhibition was -4.78% [at 30.8 µM]. Further, in experiment [4], the activation is 3.03% [at 30.8 µM].

As for `COc1ccc(C2CC(=O)Oc3ccc(OC)cc32)cc1` (stereo not drawn), the Potency result in experiment [1] and in experiment [2] was “inactive” in each case. In addition, in experiment [3], the activity change, negative = inhibition is -2.08% [at 30.8 µM].

Take `CCOc1nc(-c2ccccc2Cl)nc2ccccc12`: the Potency entry in experiment [1], in experiment [2] and in experiment [3] was “inactive” in each case.

Consider `O=C1CSC(=Nc2ccccc2)N1Cc1ccccc1`, for which the Potency result in experiment [1], in experiment [2] and in experiment [3] was “inactive” each time.

For `COC(=O)c1ccc2nc(-c3ccc(Cl)cc3)c(CC3CCCCC3)n2c1`, the Potency entry in experiment [1], in experiment [2], in experiment [3] and in experiment [4] was “inactive” throughout.

`Cc1ccc(N2CC(NC(=O)C(=O)c3c[nH]c4ccccc34)CC2=O)cc1C` (stereo not drawn): the Potency result in experiment [1], in experiment [2] and in experiment [3] was “inactive” throughout.

As to `COC(=O)c1ccc2nc(C3CCCCC3)c(Cc3ccccc3)n2c1`, the Potency result in experiment [1] and in experiment [2] was “inactive” in each case. In addition, the activity change, negative = inhibition in experiment [3] was 6.26% [at 30.8 µM]. In experiment [4], the activation was 9.29% [at 30.8 µM].

Consider `Cc1ccc(C2N(c3ccc(Cl)cc3)C(=O)N3CCCN23)cc1` (stereo not drawn), for which the Potency result in experiment [1], in experiment [2], in experiment [3] and in experiment [4] was “inactive” throughout.

`CC1CN(c2nc3ccccc3cc2-c2ccccc2)CC(C)O1` (stereo not drawn): the Potency result in experiment [1], in experiment [2], in experiment [3] and in experiment [4] was “inactive” each time.

For the compound `CCCCc1c(C)nc2ccccc2c1SCCC#N`, the Potency entry in experiment [1] and in experiment [2] was “inactive” each time. Moreover, the activity change, negative = inhibition in experiment [3] is -10% [at 30.8 µM].

Regarding `C=CCN(CC=C)Cc1cc(=O)oc2cc(C)cc(C)c12`, the Potency entry in experiment [1] and in experiment [2] was “inactive” each time. Moreover, the activity change, negative = inhibition in experiment [3] is -4% [at 30.8 µM].

For `Cc1cc(C)c2c(c1)OC(=O)CC2c1ccccc1C` (stereo not drawn), the Potency result in experiment [1], in experiment [2], in experiment [3] and in experiment [4] was “inactive” each time.

With `COC(=O)c1ccc2nc(-c3ccc(OC)c(OC)c3)c(CC3CCCCC3)n2c1`, the Potency result in experiment [1], in experiment [2], in experiment [3] and in experiment [4] was “inactive” each time.

Turning to `CNc1snc(C)c1C(=O)OCC(=O)Nc1ccc(C)cc1F`, the Potency entry in experiment [1], in experiment [2], in experiment [3] and in experiment [4] was “inactive” throughout.

For the compound `O=C(c1ccccc1F)n1c2c(c3ccccc31)CCCC2`, the Potency entry in experiment [1], in experiment [2] and in experiment [3] was “inactive” each time.

Consider `CCCC(CNC(C)=O)(C1=CCCCC1)c1ccccc1` (stereo not drawn), for which the Potency result in experiment [1] and in experiment [2] was “inactive” in each case. Also, in experiment [3], the activity change, negative = inhibition is 1.17% [at 30.8 µM]. In addition, in experiment [4], the activation is 15.1% [at 30.8 µM].

As to `c1ccc(CNc2c(-c3cccc(SC4CCCCC4)c3)nc3ccccn23)cc1`, the Potency entry in experiment [1] and in experiment [2] was “inactive” in each case. Besides, in experiment [3], the activity change, negative = inhibition is 4.85% [at 30.8 µM]. Further, in experiment [4], the activation was 4.1% [at 30.8 µM].

As for `COc1cc(NC(C)=O)ccc1-c1cc2ccccc2oc1=O`, the Potency entry in experiment [1], in experiment [2] and in experiment [3] was “inactive” throughout.

Regarding `C=CCOc1ccc(/C=N/NC(C)=O)cc1OCC`, the Potency result in experiment [1], in experiment [2], in experiment [3] and in experiment [4] was “inactive” throughout.

In the case of `COc1ccc(NC(=O)CSc2ccccc2)cc1S(=O)(=O)N1CCCCC1`, the Potency result in experiment [1], in experiment [2] and in experiment [3] was “inactive” throughout.

For the compound `O=c1cc(N2CCCCC2)c(-c2ccccc2)nn1Cc1ccccc1`, the Potency result in experiment [1], in experiment [2] and in experiment [3] was “inactive” in each case.
